Assay in all cases: DAPPL (digital affinity profiling via proximity ligation, sequencing); 10 mM Tris-HCl pH 7.5, 50 mM NaCl, 1 mM DTT, 4% glycerol, room temperature, 30 min; GST-TFs on glutathione beads, 16-mer random dsDNA library, 0.1% formaldehyde crosslink after washing; high values mean tight binding
For one test, the target named is T1, ELK1 (Homo sapiens, UniProt P19419 1-428).
T1 sequence: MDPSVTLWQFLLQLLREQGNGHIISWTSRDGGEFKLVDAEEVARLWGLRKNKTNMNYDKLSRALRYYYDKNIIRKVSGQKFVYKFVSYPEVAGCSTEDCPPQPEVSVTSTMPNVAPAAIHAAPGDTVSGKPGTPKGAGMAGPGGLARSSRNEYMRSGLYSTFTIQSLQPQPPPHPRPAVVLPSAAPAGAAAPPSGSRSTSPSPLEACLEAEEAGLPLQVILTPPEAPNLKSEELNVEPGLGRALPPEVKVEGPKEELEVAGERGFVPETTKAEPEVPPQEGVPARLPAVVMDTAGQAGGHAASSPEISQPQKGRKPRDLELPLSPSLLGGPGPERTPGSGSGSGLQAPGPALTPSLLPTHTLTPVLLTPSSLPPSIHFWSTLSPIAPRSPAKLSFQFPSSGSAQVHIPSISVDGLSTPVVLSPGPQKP
The conditions noted are these: protein: recombinant; tags: N-terminal GST; dsDNA, one strand shown. Summed up:
(§1)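 Each value of binding signal is a hexamer's read frequency for a factor divided by the same hexamer's frequency in the tag-only sample. Barcoded, bead-captured GST fusions of human transcription factors made in yeast were pooled with that sample and incubated with 200 nmole of a random double-stranded 16-mer DNA library in Tris/NaCl/DTT/glycerol buffer at room temperature for 30 min. Washing, 0.1% formaldehyde crosslinking, proximity ligation, PCR and Illumina NextSeq500 sequencing followed.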

The next test deals with T2, EHF (Homo sapiens, UniProt Q9NZC4 1-300).
T2 sequence: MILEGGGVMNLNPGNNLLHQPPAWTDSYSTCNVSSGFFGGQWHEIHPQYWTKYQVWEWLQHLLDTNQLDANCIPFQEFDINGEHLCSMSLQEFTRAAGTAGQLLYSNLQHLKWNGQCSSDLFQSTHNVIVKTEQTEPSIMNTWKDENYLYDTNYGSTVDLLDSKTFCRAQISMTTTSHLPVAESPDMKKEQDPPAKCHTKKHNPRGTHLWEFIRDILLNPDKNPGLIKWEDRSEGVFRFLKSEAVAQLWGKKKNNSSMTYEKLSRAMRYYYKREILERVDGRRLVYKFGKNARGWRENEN
To be noted: protein: recombinant; tags: N-terminal GST; dsDNA, one strand shown. The essentials: as §1

For another test, the target named is T3, ELK3 (Homo sapiens, UniProt P41970 1-407).
T3 sequence: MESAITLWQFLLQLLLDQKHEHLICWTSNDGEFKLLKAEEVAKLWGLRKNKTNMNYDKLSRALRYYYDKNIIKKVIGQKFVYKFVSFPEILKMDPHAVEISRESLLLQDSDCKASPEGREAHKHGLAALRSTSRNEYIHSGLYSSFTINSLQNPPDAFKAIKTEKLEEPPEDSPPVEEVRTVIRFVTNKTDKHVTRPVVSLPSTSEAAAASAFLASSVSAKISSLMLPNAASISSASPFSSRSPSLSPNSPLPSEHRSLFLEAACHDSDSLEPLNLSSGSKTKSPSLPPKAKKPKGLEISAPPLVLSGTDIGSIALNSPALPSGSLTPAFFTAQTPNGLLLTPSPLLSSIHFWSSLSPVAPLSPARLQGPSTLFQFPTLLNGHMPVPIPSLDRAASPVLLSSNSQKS
The conditions noted are these: protein: recombinant; tags: N-terminal GST; dsDNA, one strand shown. Summed up: as §1

The target in a further test is HSF1 (Homo sapiens, UniProt Q00613 1-529). To be noted: protein: recombinant; tags: N-terminal GST; chain copies: 3; dsDNA, one strand shown. The essentials: as §1
HSF1, sequence (Q00613 whole entry): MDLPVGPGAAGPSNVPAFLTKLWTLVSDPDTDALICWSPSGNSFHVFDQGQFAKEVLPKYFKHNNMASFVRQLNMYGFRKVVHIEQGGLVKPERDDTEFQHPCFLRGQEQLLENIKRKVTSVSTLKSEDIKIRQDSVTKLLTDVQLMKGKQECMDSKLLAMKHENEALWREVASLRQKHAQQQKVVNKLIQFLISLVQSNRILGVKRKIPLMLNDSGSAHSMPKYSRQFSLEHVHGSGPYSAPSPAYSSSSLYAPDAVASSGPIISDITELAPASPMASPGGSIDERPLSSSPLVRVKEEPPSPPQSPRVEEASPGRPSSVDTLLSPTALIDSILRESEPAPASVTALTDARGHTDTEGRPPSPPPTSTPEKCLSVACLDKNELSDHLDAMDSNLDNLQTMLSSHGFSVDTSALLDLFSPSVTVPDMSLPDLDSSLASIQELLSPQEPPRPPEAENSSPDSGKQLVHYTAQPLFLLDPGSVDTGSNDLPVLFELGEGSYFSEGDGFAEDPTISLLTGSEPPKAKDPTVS
In a further test the target is T4, SPIC (Homo sapiens, UniProt Q8N5J4 1-248).
T4 sequence: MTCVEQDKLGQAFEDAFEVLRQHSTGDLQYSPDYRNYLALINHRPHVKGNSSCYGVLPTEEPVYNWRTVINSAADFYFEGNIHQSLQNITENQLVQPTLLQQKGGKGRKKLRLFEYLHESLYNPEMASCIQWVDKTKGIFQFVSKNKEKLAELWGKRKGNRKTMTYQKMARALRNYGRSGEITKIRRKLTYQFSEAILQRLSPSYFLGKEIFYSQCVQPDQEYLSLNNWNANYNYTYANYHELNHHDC
To be noted: protein: recombinant; tags: N-terminal GST; dsDNA, one strand shown. The essentials: as §1

The target of a further test is T5, ELK4 (Homo sapiens, UniProt P28324-2 1-405).
T5 sequence: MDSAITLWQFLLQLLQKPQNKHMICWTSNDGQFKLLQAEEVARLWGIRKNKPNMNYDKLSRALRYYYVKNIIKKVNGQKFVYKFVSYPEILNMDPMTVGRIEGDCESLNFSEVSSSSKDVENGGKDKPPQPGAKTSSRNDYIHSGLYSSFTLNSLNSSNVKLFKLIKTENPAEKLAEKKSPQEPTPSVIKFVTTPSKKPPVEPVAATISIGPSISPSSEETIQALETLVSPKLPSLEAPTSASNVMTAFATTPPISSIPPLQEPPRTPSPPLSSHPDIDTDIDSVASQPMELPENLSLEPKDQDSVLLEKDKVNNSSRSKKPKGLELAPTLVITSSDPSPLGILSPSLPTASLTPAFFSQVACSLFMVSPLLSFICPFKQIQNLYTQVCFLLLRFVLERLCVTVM
To be noted: protein: recombinant; tags: N-terminal GST; dsDNA, one strand shown. Summed up: as §1

In a further test the target is CRX (Homo sapiens, UniProt O43186 1-299). The conditions noted are these: protein: recombinant; tags: N-terminal GST; dsDNA, one strand shown. Summed up: as §1
CRX, sequence (O43186 whole entry): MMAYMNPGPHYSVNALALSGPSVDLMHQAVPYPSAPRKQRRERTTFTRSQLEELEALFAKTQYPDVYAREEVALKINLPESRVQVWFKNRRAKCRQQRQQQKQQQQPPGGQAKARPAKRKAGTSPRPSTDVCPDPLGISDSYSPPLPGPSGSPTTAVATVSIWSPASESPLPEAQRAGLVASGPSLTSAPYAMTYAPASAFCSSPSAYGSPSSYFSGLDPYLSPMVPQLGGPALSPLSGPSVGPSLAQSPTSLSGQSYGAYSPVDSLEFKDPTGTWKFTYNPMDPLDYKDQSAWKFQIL
The target in another test is T6, GABPA (Homo sapiens, UniProt Q06546 1-454).
T6 sequence: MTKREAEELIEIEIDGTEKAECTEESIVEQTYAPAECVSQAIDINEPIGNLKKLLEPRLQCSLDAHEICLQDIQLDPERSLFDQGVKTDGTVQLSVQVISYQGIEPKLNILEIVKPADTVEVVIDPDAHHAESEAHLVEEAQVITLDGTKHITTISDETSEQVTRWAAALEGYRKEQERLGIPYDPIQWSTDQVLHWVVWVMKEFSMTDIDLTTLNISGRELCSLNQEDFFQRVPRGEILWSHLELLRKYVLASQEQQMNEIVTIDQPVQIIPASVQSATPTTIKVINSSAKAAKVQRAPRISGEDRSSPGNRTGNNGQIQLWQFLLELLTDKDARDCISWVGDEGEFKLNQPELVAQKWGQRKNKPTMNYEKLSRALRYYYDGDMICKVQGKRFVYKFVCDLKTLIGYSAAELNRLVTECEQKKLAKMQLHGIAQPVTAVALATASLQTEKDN
The conditions noted are these: protein: recombinant; tags: N-terminal GST; dsDNA, one strand shown. Summed up:
as §1

A further test addresses ELF1 (Homo sapiens, UniProt P32519 1-619). To be noted: protein: recombinant; tags: N-terminal GST; dsDNA, one strand shown. The essentials: as §1
A further test has as its target SPIB (Homo sapiens, UniProt Q01892 1-262). To be noted: protein: recombinant; tags: N-terminal GST; dsDNA, one strand shown. Summed up: as §1
For another test, the target named is ELF4 (Homo sapiens, UniProt Q99607 1-663). To be noted: protein: recombinant; tags: N-terminal GST; dsDNA, one strand shown. The essentials: as §1
ELF4, sequence (Q99607 whole entry): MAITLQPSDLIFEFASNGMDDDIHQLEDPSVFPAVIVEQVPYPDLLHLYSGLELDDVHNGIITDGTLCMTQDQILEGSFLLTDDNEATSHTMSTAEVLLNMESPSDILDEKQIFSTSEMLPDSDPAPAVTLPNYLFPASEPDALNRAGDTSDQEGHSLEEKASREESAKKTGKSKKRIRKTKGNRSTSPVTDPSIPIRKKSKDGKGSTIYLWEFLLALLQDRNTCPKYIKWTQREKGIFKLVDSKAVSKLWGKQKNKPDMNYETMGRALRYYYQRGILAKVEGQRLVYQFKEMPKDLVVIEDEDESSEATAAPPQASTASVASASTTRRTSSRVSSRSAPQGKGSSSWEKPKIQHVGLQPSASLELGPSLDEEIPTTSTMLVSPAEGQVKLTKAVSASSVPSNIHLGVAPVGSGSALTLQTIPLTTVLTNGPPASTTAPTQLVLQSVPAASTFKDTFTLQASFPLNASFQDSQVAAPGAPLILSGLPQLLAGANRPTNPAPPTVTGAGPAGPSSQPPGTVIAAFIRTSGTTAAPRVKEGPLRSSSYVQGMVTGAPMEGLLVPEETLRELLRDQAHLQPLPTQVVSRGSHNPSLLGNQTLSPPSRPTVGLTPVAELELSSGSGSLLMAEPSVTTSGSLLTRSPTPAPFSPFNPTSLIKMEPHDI
The target of a further test is T7, ELF3 (Homo sapiens, UniProt P78545 1-371).
T7 sequence: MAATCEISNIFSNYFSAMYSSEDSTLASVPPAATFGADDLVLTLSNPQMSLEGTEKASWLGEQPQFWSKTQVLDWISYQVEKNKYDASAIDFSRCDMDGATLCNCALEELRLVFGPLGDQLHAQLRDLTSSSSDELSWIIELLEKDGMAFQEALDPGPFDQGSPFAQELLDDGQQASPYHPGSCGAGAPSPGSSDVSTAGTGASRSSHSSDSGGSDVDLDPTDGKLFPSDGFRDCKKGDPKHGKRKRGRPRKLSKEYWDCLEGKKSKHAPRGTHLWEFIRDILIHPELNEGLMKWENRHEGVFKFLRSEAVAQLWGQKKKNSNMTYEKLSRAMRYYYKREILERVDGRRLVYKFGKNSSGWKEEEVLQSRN
To be noted: protein: recombinant; tags: N-terminal GST; dsDNA, one strand shown. Summed up: as §1

In a further test the target is T8, ERF (Homo sapiens, UniProt P50548 1-548).
T8 sequence: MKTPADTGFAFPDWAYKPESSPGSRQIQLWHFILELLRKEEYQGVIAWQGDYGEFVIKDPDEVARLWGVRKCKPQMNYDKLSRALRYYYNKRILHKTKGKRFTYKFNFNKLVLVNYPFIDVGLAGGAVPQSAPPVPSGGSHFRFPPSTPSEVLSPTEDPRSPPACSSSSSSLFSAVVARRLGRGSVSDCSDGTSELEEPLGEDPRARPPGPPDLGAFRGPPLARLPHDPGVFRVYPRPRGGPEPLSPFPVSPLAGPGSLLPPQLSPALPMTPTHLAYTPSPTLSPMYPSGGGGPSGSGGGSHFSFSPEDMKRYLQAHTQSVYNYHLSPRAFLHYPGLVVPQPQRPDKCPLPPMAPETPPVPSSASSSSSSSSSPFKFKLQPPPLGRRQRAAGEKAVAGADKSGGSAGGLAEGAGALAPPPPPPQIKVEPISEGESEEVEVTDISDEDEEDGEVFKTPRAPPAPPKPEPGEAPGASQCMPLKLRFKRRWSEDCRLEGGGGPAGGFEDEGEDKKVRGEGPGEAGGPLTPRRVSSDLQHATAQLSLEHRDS
To be noted: protein: recombinant; tags: N-terminal GST; dsDNA, one strand shown. Summed up:
as §1

For a further test, the target named is T9, ETS2 (Homo sapiens, UniProt P15036 1-469).
T9 sequence: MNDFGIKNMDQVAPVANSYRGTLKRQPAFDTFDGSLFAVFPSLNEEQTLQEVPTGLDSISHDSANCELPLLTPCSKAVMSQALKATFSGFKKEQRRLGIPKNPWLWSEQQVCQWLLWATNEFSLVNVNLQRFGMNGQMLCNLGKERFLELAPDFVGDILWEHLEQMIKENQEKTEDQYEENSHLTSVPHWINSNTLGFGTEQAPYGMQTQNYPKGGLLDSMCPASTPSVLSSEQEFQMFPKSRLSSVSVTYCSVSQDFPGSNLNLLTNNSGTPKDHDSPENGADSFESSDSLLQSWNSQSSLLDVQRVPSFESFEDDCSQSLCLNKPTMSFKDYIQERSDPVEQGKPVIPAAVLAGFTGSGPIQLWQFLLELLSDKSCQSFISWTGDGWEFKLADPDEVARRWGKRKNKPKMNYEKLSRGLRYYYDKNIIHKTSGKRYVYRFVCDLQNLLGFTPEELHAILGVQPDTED
The conditions noted are these: protein: recombinant; tags: N-terminal GST; dsDNA, one strand shown. The essentials: as §1

ELF1, sequence (P32519 whole entry): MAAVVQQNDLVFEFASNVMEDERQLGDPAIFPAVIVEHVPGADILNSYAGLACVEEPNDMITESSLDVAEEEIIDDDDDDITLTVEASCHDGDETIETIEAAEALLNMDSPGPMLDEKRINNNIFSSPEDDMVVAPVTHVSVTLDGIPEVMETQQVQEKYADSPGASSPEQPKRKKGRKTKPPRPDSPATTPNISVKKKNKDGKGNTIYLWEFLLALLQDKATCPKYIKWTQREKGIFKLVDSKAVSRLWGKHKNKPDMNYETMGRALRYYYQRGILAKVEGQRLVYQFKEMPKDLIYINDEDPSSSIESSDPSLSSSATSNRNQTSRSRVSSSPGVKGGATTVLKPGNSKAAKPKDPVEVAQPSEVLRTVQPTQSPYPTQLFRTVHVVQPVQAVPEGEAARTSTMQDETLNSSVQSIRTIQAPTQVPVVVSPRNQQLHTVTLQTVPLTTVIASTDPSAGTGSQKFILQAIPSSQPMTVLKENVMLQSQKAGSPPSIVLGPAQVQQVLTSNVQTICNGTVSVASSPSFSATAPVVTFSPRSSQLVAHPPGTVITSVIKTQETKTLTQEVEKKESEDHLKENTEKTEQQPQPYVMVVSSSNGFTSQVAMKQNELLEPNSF
SPIB, sequence (Q01892 whole entry): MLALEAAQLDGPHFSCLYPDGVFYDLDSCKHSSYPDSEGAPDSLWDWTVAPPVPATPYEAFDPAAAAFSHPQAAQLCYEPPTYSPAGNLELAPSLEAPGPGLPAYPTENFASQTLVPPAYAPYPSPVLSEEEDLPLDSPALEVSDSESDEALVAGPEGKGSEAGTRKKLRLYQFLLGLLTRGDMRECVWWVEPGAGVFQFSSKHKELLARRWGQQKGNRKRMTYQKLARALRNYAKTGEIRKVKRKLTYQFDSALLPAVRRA

Take TCCAGC: the binding signal is 1.03 fold enrichment (6-mer frequency, TF over GST control) with ELK1; 1.04 fold enrichment (6-mer frequency, TF over GST control) in the test with EHF; 1.07 fold enrichment (6-mer frequency, TF over GST control) with ELK3; 1.44 fold enrichment (6-mer frequency, TF over GST control) with HSF1; 1.06 fold enrichment (6-mer frequency, TF over GST control) with SPIC; 1.17 fold enrichment (6-mer frequency, TF over GST control) with ELK4. For the same sequence, the binding signal with CRX was 1.08 fold enrichment (6-mer frequency, TF over GST control).
For the sequence GCCGAA, the binding signal was 1 fold enrichment (6-mer frequency, TF over GST control) with ELK1; 1.02 fold enrichment (6-mer frequency, TF over GST control) in the test with GABPA; 1.01 fold enrichment (6-mer frequency, TF over GST control) with ELF1; 1.03 fold enrichment (6-mer frequency, TF over GST control) with EHF; 1.02 fold enrichment (6-mer frequency, TF over GST control) in the test with SPIB; 1.06 fold enrichment (6-mer frequency, TF over GST control) with ELK3. Besides, the binding signal with HSF1 was 1.14 fold enrichment (6-mer frequency, TF over GST control); in the test with SPIC it was 1.09 fold enrichment (6-mer frequency, TF over GST control); with ELF4 it was 1.06 fold enrichment (6-mer frequency, TF over GST control); in the test with ELF3 it was 1.02 fold enrichment (6-mer frequency, TF over GST control); with ERF, 1.05 fold enrichment (6-mer frequency, TF over GST control); with ETS2, 1.04 fold enrichment (6-mer frequency, TF over GST control).
